PubChem BioAssay AID361 (National Center for Advancing Translational Sciences (NCATS), 2006)
Screen size: about 51,000 compounds; about 600 (1.2%) were called active. Another 2% or so got no clear call; they are omitted. No stated cut-off is given here; in the data, active means potency below about 11 µM; inconclusive means mostly about 12 µM to 25 µM; inactive means weaker than that;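 the screen sought inhibitors and activators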. The entries come from a sample that favours actives as a whole.

system: pyruvate kinase (Bacillus stearothermophilus); experiment: Pyruvate Kinase; details: purified pyruvate kinase, luminescence ATP production; ribose 5-phosphate activator present at AC10
Procedure: Pyruvate kinase (partially purified from Bacillus stearothermophilus) was assayed for its ability to generate ATP from ADP using phosphoenolpyruvate (PEP) as a substrate. ATP generation was detected in a coupled reaction by luciferase-mediated luminescence, an ATP-dependent process. Pyruvate kinase substrates, PEP and ADP, were present in the assay at Km and […]-fold below Km respectively. The enzyme was assayed at an intermediate level of activity to screen for inhibitors and activators. In addition, ribose 5 phosphate, a positive modulator of pyruvate kinase, was included in the assay at AC10 in order to identify possible potentiators.
NCGC Assay Protocol Summary:
Three uL of substrate mix (final concentration, 50 mM imidazole pH 7.2, 50 mM KCl, 7 mM MgCl2, 2 mM PEP, 0.1 mM ADP, 0.7 nM ribose 5 phosphate, 0.01% Tween 20, 0.05% BSA) was dispensed into 1536 well plates. 23 nL of compound were delivered by a pin tool and 1 uL of enzyme mix (final concentration, 10 nM pyruvate kinase, 50 mM imidazole pH 7.2, 0.05% BSA) was added. After centrifugation at 1000 rpm for less than a minute, plates were incubated at room temperature for 2 hours. Three uL of detection and kinase stop mix (PKLight, Cambrex) was added, the plates centrifuged, and luminescence read by a ViewLux (Perkin Elmer) at 5 second exposure/plate. Data were normalized to the controls for AC100 stimulation (5 uM ribose 5 phosphate) and to AC100 inhibition (110 uM luteolin).
Potency means the concentration at half of the fitted maximal effect.

Potency, inactive:
O=C(CN1CCN(c2ccccn2)CC1)NCc1cccs1 > 57 µM, Cc1cccc(NC(=O)c2ccccc2NC(=O)C(C)(C)C)n1 > 57 µM, COc1ccccc1N=C1SC(C)CN1C(=O)C1CCC1 (configuration not stated) > 57 µM, CC(C)C(=O)N1CCN(CCN=CC2=C(O)CC(c3ccco3)CC2=O)CC1 (configuration not stated) > 57 µM, COc1ccccc1CNCc1cccs1 > 57 µM, N#Cc1c2c(c(N3CCN(CCO)CC3)n3c1nc1ccccc13)CCCC2 > 57 µM, CC(Oc1ccc(Cl)cc1)C(=O)Nc1ncccn1 (configuration not stated) > 57 µM, COC(=O)CNC(=O)c1ccc2c(c1)S(=O)(=O)c1ccccc1C2=O > 57 µM, Cc1cccc(N2CCN(C(=O)c3cc4c(=O)[nH]c5ccccc5c4n3C)CC2)c1C > 11.4 µM, O=S(=O)(/C=C/c1ccccc1)NCCc1ccccn1 > 57 µM, COCC(C)n1c(SCc2ccc(C(=O)OC)o2)nc2ccccc2c1=O (configuration not stated) > 57 µM, CCc1nnc(NC(=O)c2nc3nccc(C)n3n2)s1 > 57 µM, COCCCNC(=O)CSc1nc2ccc(N3CCOCC3)cc2c(=O)n1CCc1ccccc1 > 57 µM, CC(C)(O)C#Cc1ccc(C(=O)N2CCC(C(N)=O)(N3CCCCC3)CC2)cc1 > 57 µM, CN1CCN(S(=O)(=O)c2ccc(NC(=O)c3ccco3)cc2)CC1 > 57 µM, Fc1ccc(-c2nnc3sc(-c4ccc5c(c4)OCO5)nn23)cc1 > 57 µM, Clc1ccc(CSc2nnc([C@@H]3CCCN3)o2)cc1 > 57 µM, COc1cc(OC)cc(C(=O)Nc2ccc(-c3nc4ccccc4o3)c(O)c2)c1 > 57 µM, Cn1c(/C(C#N)=C2/CCCCCN2)nc2ccccc21 > 57 µM, O=C(Nc1ncccn1)c1cccs1 > 57 µM, C=CCn1c(=S)[nH]c2nc3c(cc2c1=O)COC(C)(C)C3 > 25.6 µM, CCCc1cc(=O)oc2c(C)c(O)c(CN3CCCCC3)cc12 > 25.6 µM, CCOc1nc(-c2ccc(OC)cc2)ccc1-c1noc(-c2cc(OC)c(OC)c(OC)c2)n1 > 57 µM, O=C(CN1CCN(C2CCCCC2)CC1)Nc1ccccc1N1CCCCC1 > 57 µM, Cc1cc(C)nc(N2CCN(c3ncnc4c3oc3ccccc34)CC2)n1 > 57 µM, COc1ccc(OC)c2c(N)c(C#N)c(C(F)(F)C(F)(F)F)nc12 > 25.6 µM, COc1ccccc1NC(=O)C1=C(C)NC2=C(C(=O)CCC2)C1c1ccc(C)o1 (configuration not stated) > 57 µM, CN(CCc1ccccn1)S(=O)(=O)c1ccc2c3c(cccc13)C(=O)N2 > 57 µM, COC(=O)c1ccc2c(c1)S(=O)(=O)NC(=NCCCN1CCOCC1)S2 > 57 µM, COc1ccc(OC)c(NC(=O)CN2CCN(C(=O)c3ccco3)CC2)c1 > 57 µM, C=CCc1cccc2cc(C(=O)N3CCN(C(=O)OCC)CC3)c(=O)oc12 > 57 µM, CC(C)(C)NC(=O)C(c1ccco1)N(Cc1ccc2c(c1)OCO2)C(=O)Cn1nnc2ccccc21 (configuration not stated) > 57 µM, COc1ccc(CC(=O)n2nc(-c3cccnc3)nc2N)cc1 > 57 µM, Cc1cc(C(F)(F)F)c(C#N)c(SCC(=O)NC2CC2)n1 > 25.6 µM

Potency, active:
Cc1ccc2cccc(S(=O)(=O)N3CCN(c4ccccc4F)CC3)c2n1 6.92 µM, CCc1ccc2oc(-c3ccc(N)cc3)nc2c1 2.06 µM, COc1ccc(N=Cc2c(O)[nH]c3ccccc23)cc1OC 4.61 µM
